Measured values taken from PubChem BioAssay AID1159580 (chemical genetic matrix, 2015).
Hit rate of the full screen: of about 5,500 compounds, about 2,000 (36%) were called active. About 18% were inconclusive and are not listed. Rule as the data show it: active = normalized growth mostly below about 0.91 (no sharp cut-off); inconclusive = no clear call, values can overlap the other calls; inactive = mostly above about 0.92. This is one part of the list.

Assay: chemical genetic growth profiling, strain panel (AID 1159580);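 also: tested at 20 µM; growth read once vehicle control cultures reached saturation at 30 °C; 1 = growth at the plate median or of vehicle wells; lower values mean less growth of the strain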
Details: growth OD

Measured: normalized growth

CCOC(=O)[C@H](CCc1ccccc1)N[C@H]1CCc2ccccc2N(CC(=O)O)C1=O
inactive: S. cerevisiae deletion strains, locus YJR075W, strain HOC1, active compounds read low 0.994 | S. cerevisiae deletion strains, locus YKL009W, strain mrt4, active compounds read low 1 | S. cerevisiae deletion strains, locus YKL068W, active compounds read low 0.973 | S. cerevisiae deletion strains, locus YKL085W, strain MDH1 (second series), active compounds read low 0.967 | S. cerevisiae deletion strains, locus YKL085W, strain MDH1, active compounds read low 0.967 | S. cerevisiae deletion strains, locus YKL160W, strain elf1, active compounds read low 0.993 | S. cerevisiae deletion strains, locus YKL190W, strain CNB1, active compounds read low 0.989 | S. cerevisiae deletion strains, locus YKR001C, strain vps1, active compounds read low 0.983 | S. cerevisiae deletion strains, locus YKR026C, strain gcn3, active compounds read low 0.979 | S. cerevisiae deletion strains, locus YKR091W, strain srl3, active compounds read low 0.989 | S. cerevisiae deletion strains, locus YLL001W, strain dnm1, active compounds read low 0.983 | S. cerevisiae deletion strains, locus YLL026W, active compounds read low 0.989 | S. cerevisiae deletion strains, locus YLL041C, strain sdh2, active compounds read low 0.986 | S. cerevisiae deletion strains, locus YLR027C, strain aat2, active compounds read low 0.982 | S. cerevisiae deletion strains, locus YLR039C, strain RIC1, active compounds read low 1.02 | S. cerevisiae deletion strains, locus YLR058C, strain SHM2, active compounds read low 0.999 | S. cerevisiae deletion strains, locus YLR102C, strain apc9, active compounds read low 0.972 | S. cerevisiae deletion strains, locus YLR113W, strain HOG1, active compounds read low 1.01 | S. cerevisiae deletion strains, locus YLR221C, strain rsa3, active compounds read low 0.983 | S. cerevisiae deletion strains, locus YLR258W, strain gsy2, active compounds read low 0.983 | S. cerevisiae deletion strains, locus YLR262C, strain YPT6 (second series), active compounds read low 0.97 | S. cerevisiae deletion strains, locus YLR262C, strain YPT6, active compounds read low 0.955 | S. cerevisiae deletion strains, locus YLR268W, strain sec22, active compounds read low 0.98 | S. cerevisiae deletion strains, locus YLR320W, strain mms22, active compounds read low 0.966 | S. cerevisiae deletion strains, locus YLR330W, strain CHS5, active compounds read low 0.986 | S. cerevisiae deletion strains, locus YLR342W, strain FKS1 (second series), active compounds read low 1.05 | S. cerevisiae deletion strains, locus YLR342W, strain FKS1, active compounds read low 0.956 | S. cerevisiae deletion strains, locus YLR357W, strain rsc2, active compounds read low 0.912 | S. cerevisiae deletion strains, locus YLR370C, strain arc18, active compounds read low 0.988 | S. cerevisiae deletion strains, locus YLR371W, strain rom2, active compounds read low 0.969 | S. cerevisiae deletion strains, locus YLR384C, strain iki3, active compounds read low 0.986 | S. cerevisiae deletion strains, locus YLR418C, strain cdc73, active compounds read low 0.953 | S. cerevisiae deletion strains, locus YML016C, strain PPZ1, active compounds read low 0.98 | S. cerevisiae deletion strains, locus YML032C, strain rad52, active compounds read low 0.984 | S. cerevisiae deletion strains, locus YML120C, strain ndi1, active compounds read low 0.975 | S. cerevisiae deletion strains, locus YML124C, strain tub3, active compounds read low 0.971 | S. cerevisiae deletion strains, locus YMR058W, strain fet3, active compounds read low 0.988 | S. cerevisiae deletion strains, locus YMR078C, strain ctf18, active compounds read low 0.978 | S. cerevisiae deletion strains, locus YMR125W, strain sto1, active compounds read low 0.996 | S. cerevisiae deletion strains, locus YMR129W, active compounds read low 0.991 | S. cerevisiae deletion strains, locus YMR205C, strain PFK2, active compounds read low 0.974 | S. cerevisiae deletion strains, locus YMR223W, strain ubp8, active compounds read low 0.993 | S. cerevisiae deletion strains, locus YMR231W, strain pep5, active compounds read low 0.986 | S. cerevisiae deletion strains, locus YMR263W, strain SAP30, active compounds read low 0.993 | S. cerevisiae deletion strains, locus YMR307W, strain GAS1, active compounds read low 0.939 | S. cerevisiae deletion strains, locus YNL067W, strain RPL9B, active compounds read low 0.996 | S. cerevisiae deletion strains, locus YNL071W, strain lat1, active compounds read low 0.989 | S. cerevisiae deletion strains, locus YNL128W, strain TEP1, active compounds read low 0.984 | S. cerevisiae deletion strains, locus YNL153C, strain GIM3, active compounds read low 0.988 | S. cerevisiae deletion strains, locus YNL183C, strain NPR1, active compounds read low 0.959 | S. cerevisiae deletion strains, locus YNL209W, strain ssb2, active compounds read low 0.98 | S. cerevisiae deletion strains, locus YNL233W, strain BNI4, active compounds read low 0.99 | S. cerevisiae deletion strains, locus YNL248C, strain rpa49, active compounds read low 0.98 | S. cerevisiae deletion strains, locus YNL250W, strain rad50, active compounds read low 0.963 | S. cerevisiae deletion strains, locus YNL271C, strain bni1, active compounds read low 0.959 | S. cerevisiae deletion strains, locus YNL298W, strain CLA4, active compounds read low 0.968 | S. cerevisiae deletion strains, locus YNL307C, strain MCK1, active compounds read low 0.986 | S. cerevisiae deletion strains, locus YNL322C, strain KRE1 (second series), active compounds read low 0.967 | S. cerevisiae deletion strains, locus YNL322C, strain KRE1, active compounds read low 0.98 | S. cerevisiae deletion strains, locus YNR049C, strain mso1, active compounds read low 0.994 | S. cerevisiae deletion strains, locus YNR052C, strain pop2, active compounds read low 0.977 | S. cerevisiae deletion strains, locus YOL006C, strain TOP1, active compounds read low 1.08 | S. cerevisiae deletion strains, locus YOL012C, strain htz1 1.02 | S. cerevisiae deletion strains, locus YOL147C, strain pex11, active compounds read low 0.975 | S. cerevisiae deletion strains, locus YOR001W, strain rrp6, active compounds read low 0.989 | S. cerevisiae deletion strains, locus YOR061W, strain CKA2, active compounds read low 0.983 | S. cerevisiae deletion strains, locus YOR069W, strain VPS5, active compounds read low 0.99 | S. cerevisiae deletion strains, locus YOR070C, strain gyp1, active compounds read low 0.982 | S. cerevisiae deletion strains, locus YOR080W, strain dia2, active compounds read low 0.973 | S. cerevisiae deletion strains, locus YOR083W, strain WHI5, active compounds read low 0.982 | S. cerevisiae deletion strains, locus YOR106W, strain vam3, active compounds read low 0.984 | S. cerevisiae deletion strains, locus YOR136W, strain idh2, active compounds read low 0.974 | S. cerevisiae deletion strains, locus YOR144C, strain elg1, active compounds read low 0.965 | S. cerevisiae deletion strains, locus YOR184W, strain ser1, active compounds read low 0.981 | S. cerevisiae deletion strains, locus YOR231W, strain MKK1, active compounds read low 0.976 | S. cerevisiae deletion strains, locus YOR265W, strain rbl2, active compounds read low 0.987 | S. cerevisiae deletion strains, locus YOR270C, strain vph1, active compounds read low 1.04 | S. cerevisiae deletion strains, locus YOR290C, strain snf2, active compounds read low 0.993 | S. cerevisiae deletion strains, locus YOR316C, strain cot1, active compounds read low 0.959 | S. cerevisiae deletion strains, locus YPL051W, strain arl3, active compounds read low 0.978 | S. cerevisiae deletion strains, locus YPL055C, strain LGE1, active compounds read low 1.02 | S. cerevisiae deletion strains, locus YPL078C, strain atp4, active compounds read low 0.984 | S. cerevisiae deletion strains, locus YPL106C, strain sse1, active compounds read low 0.963 | S. cerevisiae deletion strains, locus YPL240C, strain hsp82, active compounds read low 0.979 | S. cerevisiae deletion strains, locus YPL241C, strain CIN2, active compounds read low 0.983 | S. cerevisiae deletion strains, locus YPL256C, strain CLN2, active compounds read low 0.965 | S. cerevisiae deletion strains, locus YPR119W, strain clb2, active compounds read low 0.971 | S. cerevisiae deletion strains, locus YPR141C, strain kar3, active compounds read low 0.948 | S. cerevisiae deletion strains, locus YPR163C, strain tif3, active compounds read low 0.968 | S. cerevisiae deletion strains, locus YPR167C, strain met16, active compounds read low 0.978 | S. cerevisiae deletion strains, strain wtn01, active compounds read low 0.973 | S. cerevisiae strains, strain wild type, active compounds read low 0.98
